Several values for one entry are separate records, joined by “and”; a condition that tells them apart may be missing. Equal values may be shown once. Inconclusive results are not listed. Where a structure was tested more than once in an assay, its records may differ in their call. Activity calls are given as the source filed them. How the source made its calls, unless noted: active means hit-call score of the fitted dose curve at least 0.9, where 1 is the maximum; inactive means score below 0.9.
Assays:
[1] = read-out: Monokine induced gamma interferon (MIG), CXCL9 (gene 4283); assay: BSK_3C_MIG: BioMAP Diversity Plus: 3C Assay for Monokine induced gamma interferon (MIG) Biomarker Activity (AID 2283021); settings: primary human endothelial cells (HUVEC); actives raise or lower the signal;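 on AC50: MIG protein level measured by immunoassay in the treated endothelial cultures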
How it was run: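 ELISA-measured MIG in dosed HUVEC 3C cultures at 24 h, analysed by bidirectional fitting with DMSO defining baseline activity.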

[2] = BSK_3C_SRB: Viability Assessment in the BioMAP Diversity Plus: 3C Assay (AID 2283023); settings: primary human endothelial cells (HUVEC);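 further: fitted both ways against DMSO so a hit may be signal rise or drop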
How it was run: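 Primary human umbilical vein endothelial cells in the 3C system were read 24 h after compound dosing. Total protein was stained with 0.1% sulforhodamine B after 10% TCA fixation and read at 560 nm, with bidirectional fitting against DMSO as baseline.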

[3] = read-out: Matrix Metallopeptidase 1 (MMP1), MMP1 (gene 4312); assay: BSK_BE3C_MMP1: BioMAP Diversity Plus: BE3C Assay for Matrix Metallopeptidase 1 (MMP1) Biomarker Activity (AID 2283024); settings: primary human bronchial epithelial cells; actives raise or lower the signal
How it was run: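 In this multiplexed primary-cell system, human bronchial epithelium received chemicals for 24 h before an ELISA for MMP1. Values reflect bidirectional fits normalised to the DMSO baseline.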

[4] = BSK_3C_Vis: BioMAP Diversity Plus: 3C Assay for Morphology Visualization (AID 2283025); settings: primary human endothelial cells (HUVEC);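 further: fitted both ways so gain or loss versus DMSO counts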;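 on AC50: light microscopy image of cell morphology used as background control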
How it was run: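 Light-microscopy morphology readout, 24 h exposure, human primary umbilical vein endothelium; analysed relative to DMSO with bidirectional fitting.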

[5] = read-out: Pselectin, SELP (gene 6403); assay: BSK_4H_Pselectin: BioMAP Diversity Plus: 4H Assay for Pselectin Biomarker Activity (AID 2283026); settings: primary human endothelial cells (HUVEC); actives raise or lower the signal
How it was run: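 Bidirectional fits against DMSO gave the endpoint. Cells: primary human umbilical vein endothelium, chemical-treated for 24 h before ELISA detection of P-selectin.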

[6] = BSK_4H_SRB: Viability Assessment in the BioMAP Diversity Plus: 4H Assay (AID 2283027); settings: primary human endothelial cells (HUVEC);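 further: cells exposed to compound for 24 h before staining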;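 on AC50: curves fitted both ways versus DMSO so AC50 may be loss or gain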
How it was run: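 Cytotoxicity readout: sulforhodamine B (0.1%) staining of total protein after 10% TCA fixation, measured at 560 nm in human umbilical vein endothelium at 24 h. DMSO set the baseline; fitting was bidirectional.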

[7] = BSK_BE3C_SRB: Viability Assessment in the BioMAP Diversity Plus: BE3C Assay (AID 2283028); settings: primary human bronchial epithelial cells;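 on AC50: fitted both ways so AC50 may mark signal gain or loss versus DMSO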
How it was run: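 Human primary bronchial epithelial cells were exposed to test chemicals for 24 h. Total protein in parallel cultures was then measured by staining with 0.1% sulforhodamine B after 10% TCA fixation, with absorbance read at 560 nm. Activity was fitted bidirectionally against DMSO.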

[8] = read-out: Thrombomodulin, THBD (gene 7056); assay: BSK_3C_Thrombomodulin: BioMAP Diversity Plus: 3C Assay for Thrombomodulin Biomarker Activity (AID 2283029); settings: primary human endothelial cells (HUVEC); actives raise or lower the signal
How it was run: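 In a multiplexed primary-cell system, human umbilical vein endothelium received chemical and was assayed 24 h later for thrombomodulin by ELISA. Parallel cultures were SRB-stained (0.1% SRB after 10% TCA fixation, read at 560 nm) to flag cytotoxicity.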

[9] = read-out: Urokinase-type plasminogen activator receptor (uPAR), PLAUR (gene 5329); assay: BSK_4H_uPAR: BioMAP Diversity Plus: 4H Assay for Urokinase-type plasminogen activator receptor (uPAR) Biomarker Activity (AID 2283030); settings: primary human endothelial cells (HUVEC); actives raise or lower the signal
How it was run: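 Primary human umbilical vein endothelial cells were exposed to chemical for 24 h before cell-surface uPAR was quantified by ELISA. Activity was fitted bidirectionally against the DMSO negative control baseline.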

[10] = read-out: Vascular endothelial growth factor receptor 2 (Homo sapiens) (UniProt P35968); assay: BSK_4H_VEGFRII: BioMAP Diversity Plus: 4H Assay for Vascular endothelial growth factor receptor 2 (VEGFR2) Biomarker Activity (AID 2283031); settings: primary human endothelial cells (HUVEC); actives raise or lower the signal;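 on AC50: cell-surface VEGFR2 protein level quantified by ELISA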
How it was run: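 Primary human umbilical vein endothelial cells in the BioMAP 4H system were dosed with test chemical, and 24 h later VEGFRII was measured by ELISA. Activity was fitted bidirectionally against DMSO as negative control and baseline.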

[11] = read-out: Human Leukocyte Antigen - DR isotype (HLADR), HLA-DRA (gene 3122); assay: BSK_BE3C_HLADR: BioMAP Diversity Plus: BE3C Assay for Human Leukocyte Antigen - DR isotype (HLADR) Biomarker Activity (AID 2283032); settings: primary human bronchial epithelial cells; actives raise or lower the signal
How it was run: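 BioMAP BE3C format: human bronchial epithelium, 24 h compound treatment, ELISA detection of HLA-DR, with bidirectional analysis relative to DMSO.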

[12] = read-out: Vascular cell adhesion molecule 1 (VCAM1), VCAM1 (gene 7412); assay: BSK_4H_VCAM1: BioMAP Diversity Plus: 4H Assay for Vascular cell adhesion molecule 1 (VCAM1) Biomarker Activity (AID 2283033); settings: primary human endothelial cells (HUVEC); actives raise or lower the signal
How it was run: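 In this human endothelial (HUVEC) system, biomarker ELISA was run 24 h after compound addition, and total protein in parallel wells was assessed by SRB at 560 nm; DMSO served as negative control.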

[13] = read-out: Interferon-gamma inducible Protein 10 (IP10), CXCL10 (gene 3627); assay: BSK_BE3C_IP10: BioMAP Diversity Plus: BE3C Assay for Interferon-gamma inducible Protein 10 (IP10) Biomarker Activity (AID 2283034); settings: primary human bronchial epithelial cells; actives raise or lower the signal
How it was run: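 BE3C cells (human bronchial epithelial, primary); 24 h exposure; ELISA for IP-10; DMSO-referenced bidirectional fit.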

[14] = read-out: Monokine induced gamma interferon (MIG), CXCL9 (gene 4283); assay: BSK_BE3C_MIG: BioMAP Diversity Plus: BE3C Assay for Monokine induced gamma interferon (MIG) Biomarker Activity (AID 2283035); settings: primary human bronchial epithelial cells; actives raise or lower the signal
How it was run: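 hu bronchial epithelial 1° cells, 24 h cpd; MIG by ELISA; bidirectional fit, DMSO = baseline.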

[15] = read-out: Transforming growth factor beta 1 (TGFb1), TGFB1 (gene 7040); assay: BSK_BE3C_TGFb1: BioMAP Diversity Plus: BE3C Assay for Transforming growth factor beta 1 (TGFb1) Biomarker Activity (AID 2283036); settings: primary human bronchial epithelial cells; actives raise or lower the signal
How it was run: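 TGF-b1 measured via ELISA, 24 h after chemical dosing of human bronchial epithelial cells (BE3C). Overt cytotoxicity assessed in parallel by SRB (0.1%, TCA-fixed, 560 nm); analysis bidirectional relative to DMSO.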

[16] = read-out: Plasminogen activator inhibitor-1 (PAI1), SERPINE1 (gene 5054); assay: BSK_BE3C_PAI1: BioMAP Diversity Plus: BE3C Assay for Plasminogen activator inhibitor-1 (PAI1) Biomarker Activity (AID 2283037); settings: primary human bronchial epithelial cells; actives raise or lower the signal
How it was run: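 In this multiplexed primary-cell system, bronchial epithelial cells receive test chemical and are sampled at 24 h. PAI-1 is read by ELISA, with DMSO serving as negative control for bidirectional fitting.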

[17] = read-out: urokinase plasminogen activator (uPA), PLAU (gene 5328); assay: BSK_BE3C_uPA: BioMAP Diversity Plus: BE3C Assay for urokinase plasminogen activator (uPA) Biomarker Activity (AID 2283038); settings: primary human bronchial epithelial cells; actives raise or lower the signal
How it was run: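 Human primary bronchial epithelial cells were exposed to chemical for 24 h, then uPA levels were measured by ELISA. Responses were fitted bidirectionally against DMSO as negative control and baseline. Parallel SRB staining of total protein gauged overt cytotoxicity.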

[18] = read-out: Urokinase-type plasminogen activator receptor (uPAR), PLAUR (gene 5329); assay: BSK_BE3C_uPAR: BioMAP Diversity Plus: BE3C Assay for Urokinase-type plasminogen activator receptor (uPAR) Biomarker Activity (AID 2283039); settings: primary human bronchial epithelial cells; actives raise or lower the signal
How it was run: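 Chemically treated human bronchial epithelial cells (lung primary) are assayed for uPAR by ELISA after 24 h, with data fitted in both directions using DMSO as negative control.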

[19] = read-out: Interleukin-6 (IL6), IL6 (gene 3569); assay: BSK_CASM3C_IL6: BioMAP Diversity Plus: CASM3C Assay for Interleukin-6 (IL6) Biomarker Activity for (AID 2283040); settings: primary human coronary artery smooth muscle cells; actives raise or lower the signal
[20] = biological target: human Vitamin D Receptor (VDR), VDR (gene 7421) (UniProt P11473); assay: ATG_VDR_TRANS: Attagene TRANS-FACTORIAL HepG2 Assay for human Vitamin D Receptor (VDR) (AID 2283022; active means hit-call score of the fitted dose curve at least 0.9, where 1 is the maximum)
Sequence of human Vitamin D Receptor (VDR), VDR (gene 7421) (P11473 whole entry, looked up, the tested form may be a part): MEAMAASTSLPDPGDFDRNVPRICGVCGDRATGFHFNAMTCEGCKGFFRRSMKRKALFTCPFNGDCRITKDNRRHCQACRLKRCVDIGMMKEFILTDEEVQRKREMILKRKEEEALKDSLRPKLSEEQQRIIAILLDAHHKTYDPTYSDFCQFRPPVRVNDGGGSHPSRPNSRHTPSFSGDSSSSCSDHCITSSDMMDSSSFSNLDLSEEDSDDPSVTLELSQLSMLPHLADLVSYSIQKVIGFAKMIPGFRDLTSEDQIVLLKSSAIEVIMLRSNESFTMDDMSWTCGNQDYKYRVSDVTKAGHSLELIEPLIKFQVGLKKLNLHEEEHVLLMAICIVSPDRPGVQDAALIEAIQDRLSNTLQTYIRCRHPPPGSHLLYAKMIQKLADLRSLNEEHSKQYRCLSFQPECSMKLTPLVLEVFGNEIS
How it was run: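 HepG2 cells were transiently transfected with multiple GAL4-UAS reporter units, so signal reflects exogenous chimeric receptor-Gal4 activity. After 24 h compound exposure, reporter mRNA was measured by RT-PCR, fluorescent labelling and capillary electrophoresis, fitted for gain of signal versus DMSO.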

Measured: AC50

COc1cccc(O)c1
active: [3] 0.193 µM
inactive: [1] | [2] | [4] | [5] | [6] | [7] | [8] | [9] | [10] | [11] | [12] | [13] | [14] | [15] | [16] | [17] | [18] | [19]

COC1=CC(=O)C[C@@H](C)[C@]12Oc1c(Cl)c(OC)cc(OC)c1C2=O
inactive: [1] | [2] | [3] | [5] | [6] | [7] | [8] | [9] | [10] | [11] | [12] | [13] | [14] | [15] | [16] | [17] | [18] | [19]

c1ccc(CNc2ncnc3c2ncn3C2CCCCO2)cc1 (stereo unspecified)
inactive: [20]

O=C(CCCN1CCC(O)(c2ccc(Cl)cc2)CC1)c1ccc(F)cc1
active: [2] 17.4 µM | [4] 9.8 µM | [6] 9.78 µM | [9] 10.9 µM | [12] 20 µM
inactive: [1] | [3] | [5] | [7] | [8] | [10] | [11] | [13] | [14] | [15] | [16] | [17] | [18] | [19]

O=S(=O)(O)c1ccc2cc(O)ccc2c1
inactive: [20]

CCCCCCCCCCCC
active: [2] 31.1 µM and 30.4 µM | [8] 36.5 µM | [10] 28 µM | [11] 5.83 µM and 5.29 µM | [12] 33.4 µM and 32.1 µM | [13] 7.03 µM and 6.14 µM | [14] 9 µM and 9.5 µM | [16] 9.17 µM and 6.53 µM
inactive: [1] | [3] | [5] | [6] | [7] | [8] | [9] | [10] | [17] | [18] | [19]

O=C(Nc1cccc([N+](=O)[O-])c1)c1cc2ccccc2cc1O
inactive: [20]

CCCCCCCCC(C)=O
inactive: [20]

Cc1ccc2ccc3ccc(C)cc3c2c1
inactive: [20]

Cc1ccc(N=Nc2c(O)ccc3ccccc23)c(C)c1
inactive: [1] | [2] | [3] | [5] | [6] | [7] | [8] | [9] | [10] | [14] | [15] | [19]
active: [4] 19.9 µM | [11] 10 µM | [12] 9.98 µM | [13] 3.88 µM | [16] 10 µM | [17] 10 µM | [18] 4.02 µM

c1cnc2c(c1)ccc1cccnc12
inactive: [20]

O=C(F)C(F)(F)C(F)(F)C(F)(F)C(=O)F
inactive: [20]

CC(=O)Nc1ccc(O)cc1
inactive: [1] | [2] | [3] | [4] | [5] | [6] | [7] | [8] | [9] | [10] | [11] | [12] | [13] | [14] | [15] | [16] | [17] | [18] | [19]

CCC(C)c1nccnc1OC (stereo unspecified)
inactive: [20]

NC(=NCCCCCCN=C(N)/N=C(\N)Nc1ccc(Cl)cc1)/N=C(\N)Nc1ccc(Cl)cc1
inactive: [15]
active: [1] 9.77 µM | [2] 4.85 µM | [3] 3.14 µM | [5] 4.81 µM | [6] 4.85 µM | [7] 4.74 µM | [8] 6.15 µM | [9] 4.47 µM | [10] 4.47 µM | [11] 3.83 µM | [12] 5.68 µM | [13] 4.26 µM | [14] 11.9 µM | [16] 1.46 µM | [17] 3.31 µM | [18] 3.1 µM | [19] 7.19 µM

CC(C)CCOCCC(C)C
inactive: [20]

Oc1cc2ccccc2cc1O
inactive: [1] | [2] | [3] | [4] | [5] | [6] | [7] | [8] | [9] | [10] | [11] | [12] | [13] | [14] | [15] | [16] | [17] | [18] | [19]

CCCCCCCCCCCCOS(=O)(=O)O
active: [7] 32.6 µM | [11] 26.2 µM | [13] 12.5 µM | [14] 26.4 µM | [15] 28.7 µM | [16] 33.3 µM | [17] 31.6 µM | [18] 32.8 µM
inactive: [1] | [3] | [4] | [5] | [6] | [8] | [9] | [10] | [12] | [19]

CCOCCOCC
inactive: [20]

Cc1cc(Cc2cc(C)cc(C(C)(C)C)c2O)c(O)c(C(C)(C)C)c1
inactive: [20]

Oc1c(Cl)cc(Cl)cc1Sc1cc(Cl)cc(Cl)c1O
inactive: [3] | [8] | [19]
active: [2] 15.7 µM and 13.3 µM | [5] 5.81 µM and 4.28 µM | [6] 23.9 µM and 23.7 µM | [7] 5.25 µM and 5.18 µM | [8] 11.1 µM | [9] 20 µM and 9.97 µM | [10] 5.09 µM and 4.99 µM | [11] 3.56 µM and 3.35 µM | [12] 12.8 µM | [13] 4.76 µM | [14] 6.66 µM and 7.75 µM | [16] 4.59 µM | [17] 5.33 µM and 5.44 µM | [18] 1.8 µM and 1.83 µM
